High-throughput results as filed in PubChem.
G9a block = blocks human histone lysine methyltransferase G9a | Q96KQ7 | G9a H3K9 monomethylation, AlphaScreen, 2 h | Potency, µM (series often up to 102 µM), for the others: top-dose activity, negative = inhibition, most hits filed as inhibitors | 8.8% of 350,000 active; also: % is scaled to controls: 0 for no effect and ±100 for the full control effect; nearly all actives have a fitted effect of over 75% in size
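AlphaScreen detection with an anti-monomethyl H3K9 antibody quantified product after a 2 h room-temperature reaction containing 500 nM biotinylated H3K9 peptide, 20 µM SAM and 20 nM enzyme, which had been preincubated 15 min with compound.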
HP1b chromo inh = inhibitors of HP1-beta chromodomain binding to methylated histone tails; Potency, µM (top dose mostly 114 µM), without a hit: top-dose activity change, negative = inhibition, most hits filed as inhibitors; AlphaScreen HP1-beta / biotin-H3K9me3 peptide binding; 0.56% of 390,000 active; also: nearly all actives have a fitted effect of over 70% in size
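AlphaScreen: HP1-beta (50 nM) preformed 30 min with biotin-H3(1-18)K9me3 peptide (50 nM) in PBS pH 7.4, 0.01% Tween-20. Compound added for 30 min at RT, then streptavidin donor/nickel chelate acceptor beads (10 ug/mL) for 30 min.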
JMJD2A Tudor = JMJD2A Tudor domain (human) inhibition; O75164; AlphaScreen JMJD2A-Tudor / H3K4me3 peptide binding; Potency, µM (series often up to 114 µM), for inactives: at the top dose activity change, negative = inhibition, hits mostly inhibitors; 4.4% of 390,000 active; also: % is scaled to controls: 0 for no effect and ±100 for the full control effect; nearly all actives have a fitted effect of over 50% in size
Sfp PPTase inh = blocks B. subtilis Sfp PPTase activity; 3.5% of 310,000 active; Q9F4F7; AID 1490; Potency, µM, for the others: largest response in the series, negative = inhibition, most hits filed as inhibitors; Biochemical Sfp PPTase activity, qHTS;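 also: the enzyme is Sfp with the accession as filed and its product quenches rhodamine fluorescence; 0% = enzyme reaction without inhibitor and -100% = no enzyme wells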
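After 15 min at room temperature with compound, 15 nM Sfp received 5 uM rhodamine-CoA plus 12.5 uM BHQ-2-ybbR (50 mM Hepes pH 7.6, 10 mM MgCl2). Rate came from the fluorescence difference over 30 min, ex 525/em 598 nm.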
BAZ2B block = blocks human BAZ2B. Q9UIF8. AlphaScreen BAZ2B-H3K14Ac peptide displacement. Potency, µM (highest dose often 114 µM), for the others: at the highest dose activity change, negative = inhibition, usual class: inhibitors. 4.4% of 360,000 active. AID 504333; also: % is scaled to controls: 0 for no effect and ±100 for the full control effect; nearly all actives have a fitted effect of over 60% in size
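BAZ2B 50 nM plus b-H3(5-23)K14Ac 50 nM, PBS pH 7.4/0.01% Tween-20, 30 min RT; compound added (max 110 uM), 30 min RT; streptavidin donor/Ni-chelate acceptor beads 10 ug/mL final, 20 min dark; AlphaScreen read.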
L3MBTL1 block = L3MBTL1 (human) inhibition; AlphaScreen L3MBTL1–H3K9me1 peptide binding; Potency, µM (series often up to 57.1 µM), for the others: top-dose activity, negative = inhibition, hits mostly inhibitors; 0.66% of 230,000 active; AID 485360; also: % is scaled to controls: 0 for no effect and ±100 for the full control effect; nearly all actives have a fitted effect of over 60% in size
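AlphaScreen assay: L3MBTL1 (50 nM final) was preincubated 30 min at room temperature with biotinylated H3(1-15)K9me1 peptide (75 nM final), then 30 min with library compounds; streptavidin donor and nickel chelate acceptor beads (10 ug/mL final) added, 30 min dark.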
* marks the source's active call; other numbers are inactive results; ? = inconclusive; / = no result given; [ ] = dose if it differs, or a comment. The list is not random: actives were taken first. Their share in the collection is about 12%. Calls follow the shape of the dose curve; as a rule, active = well fitted curve in the direction sought with a large enough effect; inconclusive = small, poorly fitted or top-dose-only effect, or another doubt; inactive = no such curve, though single readings can be large; an effect the other way counts as inactive or inconclusive. Potency is read from the fitted curve at half-maximal effect.

SMILES	G9a block	HP1b chromo inh	JMJD2A Tudor	Sfp PPTase inh	BAZ2B block	L3MBTL1 block
CCCn1c(Nc2nc3ccccc3n2C)nc2ccccc21	-1%	34%	56µM*	?	8.9µM*	18µM*
CCCCOc1ccc(NC(=O)Nc2nnc(C)s2)cc1	79µM*	52%	-8%	13%	-22%	-1%
Cc1cccc(Nc2cc(C)nc3nc(Cc4ccc(Cl)cc4)nn23)c1	4%[59 µM]	20%	-32%	/	-9%	/
Oc1ccc(/C=N/Nc2nccnc2Cl)cc1	5%[12.7 µM]	-10%	-6%[57.1 µM]	-30%	-2%	/
CCC(C)NC(=O)c1cc(-c2cccc(OC)c2)on1 (centres undefined)	0%[59 µM]	50%	18%	/	15%	/
Cc1ccccc1Cn1c(SCc2ccc(C(=O)NCc3cccs3)cc2)nc2ccncc21	-34%[59 µM]	82%	-23%	/	16%	/
Cc1ccc(-c2c[nH]c(=S)n2-c2ccccc2)cc1	0.71µM*	-14%	?	20µM*	?	-25%
O=[N+]([O-])c1ccccc1Oc1ccc(Cl)c2cccnc12	-24%	8%	-17%	?	-34%	0%
COc1ccc(-c2cc(C(=O)Oc3ccc(C#N)cc3)no2)cc1	-34%[59 µM]	30%	?	/	-24%	/
Nc1ccc(N2CCN(c3ccc(F)cc3)CC2)cc1	/	?	?	-3%	35µM*	-14%
CC(=O)C1=C(C)NC(SCC(N)=O)=C(C#N)C1c1cccs1 (centres undefined)	?	19%	-14%	-25%	-4%	/
Cc1ccc2nc(N3CCC(C(=O)NCc4ccc(F)cc4)CC3)[nH]c2c1	8%[59 µM]	17%[57 µM]	-14%	/	0%	/
Cc1cccc(NC(=O)CSCC(=O)Nc2ccccc2N2CCCC2)c1	?	-5%	?	9%	35µM*	/
COc1ccc(S(=O)(=O)NCc2ccccn2)cc1OC	-47%[12.7 µM]	13%	-16%	-21%	?	/
COc1ccc(C(=O)COC(=O)CCCC(=O)Nc2ccc(C(C)=O)cc2)cc1	-25%[59 µM]	15%	-10%	/	-7%	/
COc1ccc(CCN2C(=O)CC(Cc3ccc(C)cc3)C2=O)cc1OC (centres undefined)	-2%[0.501 µM]	-6%	10µM*	11%	1%	-3%
CC(=O)Nc1cc(C(=O)Nc2ccc3c(c2)N(C)C(=O)c2ccccc2S3)ccc1C	4%[59 µM]	17%	-9%	/	0%	/
Cc1ccc(S(=O)c2snnc2C)cc1 (centres undefined)	-4%	24%	-15%	-2%	0%	/
CC1Cn2cc(C(=O)Nc3ccccc3C(F)(F)F)c(=O)c3c(Cl)ccc(c32)O1 (centres undefined)	10%[12.7 µM]	15%	-19%	/	5%	-11%
O=C(O)C1CCC[C@@H]2[C@@H]3CC(CN12)[C@@H]1CCCCN1C3 (some centres undefined)	/	/	/	7%	/	/
O=C(C1=C(O)C(=O)N(CCc2ccccc2)C1c1cccs1)c1ccco1 (centres undefined)	50µM*	6%	-19%	22%	?	14%
CCOc1ccc(C(=O)Nc2cc(NC(=O)c3ccc(OCC)c(Cl)c3)cc(C(=O)O)c2)cc1Cl	?	?	50µM*	2%	?	0%
N#C/C(=C/c1cn(CC(=O)O)c2ccccc12)C(=O)NCc1ccccc1	56µM*	34%	-4%	11%	?	3%
Cc1ccc(Cn2cc(CCC(=O)NCc3ccccc3F)c3ccccc32)cc1	-28%[59 µM]	32%	-14%	/	-17%	/
CC(=O)OCc1c(C(F)(F)F)nn(C)c1Oc1ccccc1	-8%[59 µM]	23%	3%	25%	16%	12%
CCOC(=O)c1c(C)oc2c1c(CN1CCN(CCO)CC1)c(O)c1ccccc12	1.4µM*	?	?	?	/	/
O=C(CSc1nc2ccccc2c(=O)n1Cc1ccco1)NCc1ccco1	?	-12%	56µM*	?	?	?
Cc1ccc(-c2ccc(/C=N/n3cnnc3)o2)cc1Cl	-4%[12.7 µM]	15%	?	-1%	-10%	1%[11.4 µM]
CCOC(=O)Cc1cc(=O)n(-c2nc3ccccc3s2)[nH]1	32µM*	14%	-32%	-21%	0%	28µM*
